Results: PubChem BioAssay (EPA / NIEHS)
Where “and” joins values, the source holds several entries; their conditions need not be identical. Equal values may be shown once. Results filed as inconclusive are left out. Where a structure was tested more than once in an assay, its records may differ in their call. Calls of active or inactive are those of the source. Rule for the calls, unless noted: active = hit-call score of the fitted dose curve at least 0.9, where 1 is the maximum; inactive = score below 0.9.

Tests used:
[1] = BSK_BT_PBMCCytotoxicity: PBMC Cytotoxicity Assessment in the BioMAP Diversity Plus: BT Assay (AID 2284225); conditions: primary human B cells with PBMC;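 note: PBMC viability measured by Alamar Blue dye reduction fluorescence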
Summary of the method: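 Viability by Alamar Blue reduction (6 h, ex/em 546/580 nm) after 90 h culture of SEB/TSST-1-activated PBMC (20 ng/mL each) given compound 1 h before activation. DMSO served as baseline for curve fitting.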

[2] = read-out: Secreted IgG (sIgG), gene 3500; assay: BSK_BT_sIgG: BioMAP Diversity Plus: BT Assay for Secreted IgG (sIgG) Biomarker Activity (AID 2284226); conditions: primary human B cells with PBMC
Summary of the method: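 ELISA quantitation of secreted IgG from human B cells co-cultured with PBMC, sampled 24 h post-dosing. Values fitted relative to DMSO vehicle as baseline, positive fitting direction.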

[3] = BSK_BT_Bcell_Proliferation: Viability Assessment in the BioMAP Diversity Plus: BT Assay for B cell Proliferation (AID 2284227); conditions: primary human B cells with PBMC
Summary of the method: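 Using a human primary B cell–PBMC co-culture, the assay measures total protein by sulforhodamine B absorbance as a gauge of proliferation after 72 h. Analysis followed the positive fitting direction with DMSO as baseline.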

[4] = read-out: Interleukin 6 (IL6), IL6 (gene 3569); assay: BSK_BT_xIL6: BioMAP Diversity Plus: BT Assay for Interleukin 6 (IL6) Biomarker Activity (AID 2284228); conditions: primary human B cells with PBMC
Summary of the method: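 B cells and peripheral blood mononuclear cells (human primary co-culture) were dosed with chemical, and after 24 h IL-6 released into the medium was measured by Luminex xMAP. Responses were analysed as gain of signal over DMSO control.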

[5] = read-out: Interleukin 17A (IL17A), IL17A (gene 3605); assay: BSK_BT_xIL17A: BioMAP Diversity Plus: BT Assay for Interleukin 17A (IL17A) Biomarker Activity (AID 2284229); conditions: primary human B cells with PBMC
Summary of the method: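 Secreted IL-17A was the measured endpoint, read by Luminex xMAP multiplex in supernatants of a human B cell/PBMC co-culture harvested 24 h after chemical dosing. Signal increase relative to DMSO defined activity.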

[6] = CCTE_Mundy_HCI_Cortical_Synap_Neur_Matur_NeuriteCount: CCTE's Synaptogenesis and Neurite Maturation Assay in rat cortical cells for Neurite Count, Mundy Lab (AID 2284222)
Summary of the method: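 In this multiplexed morphology readout, rat primary cortical neurons are fixed at DIV 12 following dosing at DIV 7 and stained for MAP2, synaptophysin and nuclei. High-content image analysis yields neurite count.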

[7] = CCTE_Mundy_HCI_Cortical_Synap_Neur_Matur_CellBodySpotCount: CCTE's Synaptogenesis and Neurite Maturation Assay in rat cortical cells for Cell Body Spot Count, Mundy Lab (AID 2284223)
Summary of the method: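 Rat cortical neurons; AraC @ DIV 5; dose + media change DIV 7; fix DIV 12; anti-MAP2/anti-synaptophysin IF, Hoechst; HCI count of soma synaptophysin puncta/neuron; DMSO = negative control.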

[8] = CCTE_Mundy_HCI_hNP1_Pro_ResponderAvgInten: CCTE's Proliferation Assay in human neuroprogenitor cells, Mundy Lab (AID 2284224; active = hit-call score of the fitted dose curve at least 0.9, where 1 is the maximum;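 note: human neural progenitor cells hNP1 derived from WA09 embryonic stem cells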)
Summary of the method: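 Proliferation was scored as BrdU labelling intensity in human neural progenitors derived from WA09 embryonic cells, measured 26.25 hours after chemical dosing. Activity was fitted relative to DMSO.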

[9] = CCTE_Mundy_HCI_hN2_NOG_NeuriteLength: CCTE's Neurite Outgrowth Assay in human hN2 cells for Neurite Length, Mundy Lab (AID 2284220; active = hit-call score of the fitted dose curve at least 0.9, where 1 is the maximum)
Summary of the method: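 Plate hNP1-derived neurons, then add chemical 2 h later as a 1/10 dilution. Stain with anti-βIII-tubulin then Alexa Fluor-488 secondary, and image automatically to measure neurite length.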

[10] = CCTE_Mundy_HCI_hN2_NOG_NeuronCount: CCTE's Neurite Outgrowth Assay in human hN2 cells for Neuron Count, Mundy Lab (AID 2284221; active = hit-call score of the fitted dose curve at least 0.9, where 1 is the maximum)
Summary of the method: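 Read-out is the number of betaIII-tubulin-positive neurons imaged by automated high-content analysis, with DMSO as negative control.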

## CCOP(=S)(OCC)SCCS(=O)(=O)CC
[1]
  outcome: inactive
[2]
  outcome: inactive
[3]
  outcome: inactive
[4]
  outcome: inactive
[5]
  outcome: inactive

## ClC1=C(Cl)[C@]2(Cl)[C@H]3[C@H]([C@H]4C=C[C@H]3C4)[C@@]1(Cl)C2(Cl)Cl
[1]
  AC50: 30.5 µM (active)
[2]
  AC50: 7.53 µM (active)
[3]
  AC50: 36.3 µM (active)
[4]
  AC50: 20 µM (active)
[5]
  AC50: 24.4 µM (active)

## C=C(C)C(=O)[O][Sn]([CH2]CCC)([CH2]CCC)[CH2]CCC
[6]
  AC50: 0.223 µM (active)
[7]
  AC50: 0.142 µM (active)
[8]
  AC50: 249 nM (active)

## CC1(C)Cc2cccc(O)c2O1
[1]
  outcome: inactive
[2]
  outcome: inactive
[3]
  outcome: inactive
[4]
  outcome: inactive
[5]
  outcome: inactive

## ClC(Cl)=C(Cl)C(Cl)=C(Cl)Cl
[1]
  AC50: 11.1 µM (active)
[2]
  outcome: inactive
[3]
  AC50: 14.2 µM (active)
[4]
  AC50: 11.8 µM (active)
[5]
  outcome: inactive

## O=C1C2(Cl)C3(Cl)C4(Cl)C(Cl)(Cl)C5(Cl)C3(Cl)C1(Cl)C5(Cl)C24Cl (stereo unspecified)
[6]
  AC50: 24.1 µM (active)
[7]
  AC50: 9.8 µM (active)
[8]
  AC50: 21700 nM (active)

## CCOP(=S)(OCC)Oc1ccc(S(C)=O)cc1 (stereo unspecified)
[1]
  outcome: inactive
[2]
  outcome: inactive
[3]
  outcome: inactive
[4]
  outcome: inactive
[5]
  outcome: inactive

## COP(=S)(OC)Oc1c(Cl)cc(C)cc1Cl
[1]
  AC50: 14.5 µM (active)
[2]
  AC50: 22.9 µM (active)
[3]
  outcome: inactive
[4]
  outcome: inactive
[5]
  AC50: 10.7 µM (active)

## COP(=S)(OC)Oc1cc(Cl)c(Cl)cc1Cl
[1]
  outcome: inactive
[2]
  AC50: 34.3 µM (active)
[3]
  outcome: inactive
[4]
  outcome: inactive
[5]
  outcome: inactive

## BrCCBr
[1]
  outcome: inactive
[2]
  outcome: inactive
[3]
  outcome: inactive
[4]
  outcome: inactive
[5]
  outcome: inactive

## COc1cc(OC)nc(NC(=O)NS(=O)(=O)c2ncccc2C(=O)N(C)C)n1
[1]
  outcome: inactive
[2]
  outcome: inactive
[3]
  outcome: inactive
[4]
  outcome: inactive
[5]
  outcome: inactive

## O=[N+]([O-])c1ccc2c3c(cccc13)CC2
[1]
  outcome: inactive
[2]
  outcome: inactive
[3]
  outcome: inactive
[4]
  AC50: 20 µM (active)
[5]
  outcome: inactive

## O=S(=O)(c1ccc(Cl)cc1)c1ccc(Cl)cc1
[1]
  outcome: inactive
[2]
  outcome: inactive
[3]
  outcome: inactive
[4]
  outcome: inactive
[5]
  outcome: inactive

## COC[C@H](C)N(C(=O)CCl)c1c(C)csc1C
[1]
  outcome: inactive
[2]
  outcome: inactive
[3]
  outcome: inactive
[4]
  outcome: inactive
[5]
  outcome: inactive

## COP(=S)(OC)Oc1ccc(S(=O)(=O)N(C)C)cc1
[1]
  outcome: inactive
[2]
  AC50: 9.48 µM (active)
[3]
  outcome: inactive
[4]
  outcome: inactive
[5]
  outcome: inactive

## CC(=O)C(Cl)C(=O)N(C)C (stereo unspecified)
[1]
  AC50: 20 µM (active)
[2]
  AC50: 20 µM (active)
[3]
  AC50: 25 µM (active)
[4]
  AC50: 27.9 µM (active)
[5]
  outcome: inactive

## Oc1c(I)cc(I)cc1I
[1]
  outcome: inactive
[2]
  outcome: inactive
[3]
  outcome: inactive
[4]
  outcome: inactive
[5]
  outcome: inactive

## CCOC(=O)/C=C(C)/C=C/C[C@@H](C)CCCC(C)C
[1]
  AC50: 23.7 µM (active)
[2]
  AC50: 20 µM (active)
[3]
  AC50: 27 µM (active)
[4]
  AC50: 20.8 µM (active)
[5]
  AC50: 20 µM (active)

## CC(C)CCCCCCOC(=O)c1ccccc1C(=O)OCCCCCCC(C)C
[1]
  outcome: inactive
[2]
  outcome: inactive
[3]
  outcome: inactive
[4]
  outcome: inactive
[5]
  outcome: inactive

## CCSC(C)CC1CC(=O)C(C(CC)=NOC/C=C/Cl)=C(O)C1 (stereo unspecified)
[1]
  outcome: inactive
[2]
  outcome: inactive
[3]
  outcome: inactive
[4]
  outcome: inactive
[5]
  outcome: inactive

## CCOP(=S)(OCC)Oc1nc(Cl)c(Cl)cc1Cl
[9]
  AC50: 28.4 µM (active)
[10]
  AC50: 17.1 µM (active)
[6]
  AC50: 30 µM (active)
[7]
  AC50: 83.2 µM (active)
  outcome: inactive
[8]
  AC50: 24.3 µM (active) and 73.3 µM (active)

## OCc1ccco1
[1]
  outcome: inactive
[2]
  AC50: 26.1 µM (active)
[3]
  AC50: 26.7 µM (active)
[4]
  outcome: inactive
[5]
  outcome: inactive

## NC(=S)Nc1ccccc1
[1]
  outcome: inactive
[2]
  outcome: inactive
[3]
  outcome: inactive
[4]
  outcome: inactive
[5]
  outcome: inactive

## O=C(OC1CCCCC1)c1ccccc1C(=O)OC1CCCCC1
[1]
  AC50: 34.8 µM (active)
[2]
  AC50: 34.2 µM (active)
[3]
  AC50: 31.7 µM (active)
[4]
  AC50: 28.3 µM (active)
[5]
  AC50: 20.9 µM (active)

## COC(=O)c1sccc1S(=O)(=O)NC(=O)Nc1nc(C)nc(OC)n1
[1]
  outcome: inactive
[2]
  outcome: inactive
[3]
  outcome: inactive
[4]
  outcome: inactive
[5]
  outcome: inactive

## O=C(O)CCC(F)(C(F)(F)F)C(F)(F)F
[1]
  outcome: inactive
[2]
  outcome: inactive
[3]
  outcome: inactive
[4]
  outcome: inactive
[5]
  outcome: inactive

## Oc1ccc(-c2ccccc2)cc1
[1]
  outcome: inactive
[3]
  outcome: inactive
[4]
  outcome: inactive
[5]
  outcome: inactive

## O=Cc1cccc(Oc2ccccc2)c1
[1]
  outcome: inactive
[2]
  outcome: inactive
[3]
  outcome: inactive
[4]
  AC50: 5.07 µM (active)
[5]
  outcome: inactive

## O=C(O)C(F)(F)C(F)(F)C(F)(F)C(F)(F)C(F)(F)C(F)(F)F
[1]
  outcome: inactive
[2]
  outcome: inactive
[3]
  outcome: inactive
[4]
  outcome: inactive
[5]
  outcome: inactive

## CCCCCCCCC(=O)NCc1ccc(O)c(OC)c1
[1]
  outcome: inactive
[2]
  outcome: inactive
[3]
  outcome: inactive
[4]
  outcome: inactive
[5]
  outcome: inactive

## CCNc1nc(NC(C)(C)C)nc(SC)n1
[1]
  outcome: inactive
[2]
  AC50: 26.7 µM (active)
[3]
  outcome: inactive
[4]
  outcome: inactive
[5]
  outcome: inactive
